Results filed as inconclusive are left out. The source made the active and inactive calls. Unless noted, the call rests on the fitted dose curve; in most records, active means well fitted curve in the direction sought with a large enough effect in the repeat runs; inconclusive means weak or mixed curves; inactive means no such curve, though single readings can be large; an effect the other way counts as inactive or inconclusive.
How the values were obtained:
[1] = qHTS assay to identify small molecule antagonists of the glucocorticoid receptor (GR) signaling pathway - cell viability counter screen (AID 720693); further: nearly all actives have a fitted effect of over 55% in size
[2] = qHTS assay to identify small molecule antagonists of the androgen receptor (AR) signaling pathway using the MDA cell line - cell viability counter screen (AID 743041; further: nearly all actives have a fitted effect of over 45% in size)
Procedure, shortened: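 In this qHTS counter assay, fluorescence intensity after CellTiter-Fluor addition indicated viability of MDA-kb2 AR-luc cells given compounds and R1881 for 16 h at 37C.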

[3] = qHTS assay to identify small molecule antagonists of the thyroid receptor (TR) signaling pathway - cell viability counter screen (AID 743064); further: nearly all actives have a fitted effect of over 50% in size
Procedure, shortened: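 Counter screen for cytotoxicity: compound plus T3 (1 nM final) on GH3.TRE-Luc cells, 23.5 h at 37 °C, then fluorescence viability readout with CellTiter-Fluor.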

[4] = qHTS assay to identify small molecule antagonists of the thyroid receptor (TR) signaling pathway (AID 743065); further: series mostly up to about 70 µM; nearly all actives have a fitted effect of over 55% in size
Procedure, shortened: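 GH3.TRE-Luc rat pituitary cells carrying two TR response elements driving luciferase were plated for 4 h, given compound plus 1 nM T3 (final), and incubated 23.5 h at 37 C. ONE-Glo luminescence measured reporter inhibition; CellTiter-Fluor fluorescence tracked cytotoxicity.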

[5] = system: thyroid hormone receptor (rat, GH3 cells); assay: qHTS assay to identify small molecule agonists of the thyroid receptor (TR) signaling pathway (AID 743066; calls by dose curve)
[6] = molecular target: Estrogen receptor (Homo sapiens) (UniProt P03372); assay: qHTS assay to identify small molecule antagonists of the estrogen receptor alpha (ER-alpha) signaling pathway (AID 743069; active means well fitted curve in the direction sought with a large enough effect in the signal ratio in the repeat runs, not every such curve was filed as active; the % refers to the signal ratio)
Sequence of Estrogen receptor (Homo sapiens) (P03372 whole entry, looked up): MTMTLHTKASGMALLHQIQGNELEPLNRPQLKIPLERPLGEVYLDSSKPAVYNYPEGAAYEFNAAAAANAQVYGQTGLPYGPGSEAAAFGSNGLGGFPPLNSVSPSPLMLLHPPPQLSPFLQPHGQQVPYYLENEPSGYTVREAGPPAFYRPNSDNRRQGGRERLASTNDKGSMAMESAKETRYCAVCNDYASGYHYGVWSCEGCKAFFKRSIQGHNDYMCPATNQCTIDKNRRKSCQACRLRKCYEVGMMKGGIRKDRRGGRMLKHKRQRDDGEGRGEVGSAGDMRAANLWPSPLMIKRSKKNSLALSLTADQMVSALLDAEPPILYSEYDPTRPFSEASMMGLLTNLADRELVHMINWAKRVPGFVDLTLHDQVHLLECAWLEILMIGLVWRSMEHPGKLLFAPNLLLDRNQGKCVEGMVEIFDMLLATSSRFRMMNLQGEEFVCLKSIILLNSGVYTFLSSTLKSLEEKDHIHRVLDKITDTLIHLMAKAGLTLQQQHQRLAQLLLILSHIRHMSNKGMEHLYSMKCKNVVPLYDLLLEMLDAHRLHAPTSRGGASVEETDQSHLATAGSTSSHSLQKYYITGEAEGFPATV
Procedure, shortened: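 A 17beta-estradiol challenge was applied right after compound transfer to ER-alpha-UAS-bla HEK293 cells previously kept in charcoal-stripped serum. Plates stood 18 hr at 37C and 5% CO2; fluorescence was read following 2 hr FRET substrate loading at room temperature.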

[7] = qHTS assay to identify small molecule antagonists of the estrogen receptor alpha (ER-alpha) signaling pathway - cell viability counter screen (AID 743074; calls by dose curve;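 further: HEK293 cells carrying ER-alpha-UAS-bla reporter stimulated with 17beta-estradiol; nearly all actives have a fitted effect of over 45% in size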)
[8] = molecular target: Estrogen receptor (Homo sapiens) (UniProt P03372); assay: qHTS assay to identify small molecule agonists of the estrogen receptor alpha (ER-alpha) signaling pathway (AID 743075; calls by dose curve;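 further: HEK293 GripTite cells with ER-alpha and UAS-driven beta-lactamase reporter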)
[9] = molecular target: Estrogen receptor (Homo sapiens) (UniProt P03372); assay: qHTS assay to identify small molecule agonists of the estrogen receptor alpha (ER-alpha) signaling pathway using the BG1 cell line (AID 743079); further: nearly all actives have a fitted effect of over 20% in size; further: potency means the concentration at half of the fitted maximal effect
[10] = qHTS assay to identify small molecule antagonists of the estrogen receptor alpha (ER-alpha) signaling pathway using the BG1 cell line (AID 743080; calls by dose curve; further: series mostly up to about 70 µM; nearly all actives have a fitted effect of over 25% in size)
Procedure, shortened: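 Antagonist mode: compounds in DMSO were pinned onto BG1-Luc-4E2 cells alongside 17beta-estradiol agonist, incubated 21.5 h, and ERE-driven luciferase measured with ONE-Glo. Cytotoxicity was multiplexed using CellTiter-Fluor fluorescence.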

[11] = qHTS assay to identify small molecule antagonists of the estrogen receptor alpha (ER-alpha) signaling pathway using the BG1 cell line - cell viability counter screen (AID 743081);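 further: compound given together with 17beta-estradiol as the ER stimulus; series mostly up to about 70 µM; nearly all actives have a fitted effect of over 45% in size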
[12] = molecular target: Aromatase (Homo sapiens) (UniProt P11511); assay: qHTS assay to identify aromatase inhibitors (AID 743083); further: series mostly up to about 70 µM; nearly all actives have a fitted effect of over 55% in size
Sequence of Aromatase (Homo sapiens) (P11511 whole entry, looked up): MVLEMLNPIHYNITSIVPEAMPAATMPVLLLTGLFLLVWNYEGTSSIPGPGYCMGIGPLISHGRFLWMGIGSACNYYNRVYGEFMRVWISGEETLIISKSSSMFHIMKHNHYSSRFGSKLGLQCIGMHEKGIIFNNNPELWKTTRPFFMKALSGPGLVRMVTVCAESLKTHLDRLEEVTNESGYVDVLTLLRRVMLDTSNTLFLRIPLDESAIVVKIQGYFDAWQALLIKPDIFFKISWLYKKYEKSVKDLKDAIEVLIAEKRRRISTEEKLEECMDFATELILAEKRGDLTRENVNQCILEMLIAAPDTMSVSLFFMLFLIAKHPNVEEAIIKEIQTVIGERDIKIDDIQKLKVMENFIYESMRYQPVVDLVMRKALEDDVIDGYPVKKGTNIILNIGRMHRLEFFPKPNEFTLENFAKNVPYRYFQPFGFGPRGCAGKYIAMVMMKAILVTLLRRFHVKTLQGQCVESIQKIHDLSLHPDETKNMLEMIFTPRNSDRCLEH

[13] = qHTS assay for identifying genotoxic compounds that show differential cytotoxicity against isogenic chicken DT40 cell lines with known DNA damage response pathways - Rad54/Ku70 mutant cell line (AID 743015); further: nearly all actives have a fitted effect of over 60% in size; further: potency means the concentration at half of the fitted maximal effect
[14] = molecular target: Androgen receptor (Homo sapiens) (UniProt P10275); assay: qHTS assay to identify small molecule agonists of the androgen receptor (AR) signaling pathway (AID 743036; active means well fitted activation curve with a large enough effect in the signal ratio in the repeat runs, with a control signal flat, not every such curve was filed as active; the % refers to the signal ratio)
Sequence of Androgen receptor (Homo sapiens) (P10275 whole entry, looked up): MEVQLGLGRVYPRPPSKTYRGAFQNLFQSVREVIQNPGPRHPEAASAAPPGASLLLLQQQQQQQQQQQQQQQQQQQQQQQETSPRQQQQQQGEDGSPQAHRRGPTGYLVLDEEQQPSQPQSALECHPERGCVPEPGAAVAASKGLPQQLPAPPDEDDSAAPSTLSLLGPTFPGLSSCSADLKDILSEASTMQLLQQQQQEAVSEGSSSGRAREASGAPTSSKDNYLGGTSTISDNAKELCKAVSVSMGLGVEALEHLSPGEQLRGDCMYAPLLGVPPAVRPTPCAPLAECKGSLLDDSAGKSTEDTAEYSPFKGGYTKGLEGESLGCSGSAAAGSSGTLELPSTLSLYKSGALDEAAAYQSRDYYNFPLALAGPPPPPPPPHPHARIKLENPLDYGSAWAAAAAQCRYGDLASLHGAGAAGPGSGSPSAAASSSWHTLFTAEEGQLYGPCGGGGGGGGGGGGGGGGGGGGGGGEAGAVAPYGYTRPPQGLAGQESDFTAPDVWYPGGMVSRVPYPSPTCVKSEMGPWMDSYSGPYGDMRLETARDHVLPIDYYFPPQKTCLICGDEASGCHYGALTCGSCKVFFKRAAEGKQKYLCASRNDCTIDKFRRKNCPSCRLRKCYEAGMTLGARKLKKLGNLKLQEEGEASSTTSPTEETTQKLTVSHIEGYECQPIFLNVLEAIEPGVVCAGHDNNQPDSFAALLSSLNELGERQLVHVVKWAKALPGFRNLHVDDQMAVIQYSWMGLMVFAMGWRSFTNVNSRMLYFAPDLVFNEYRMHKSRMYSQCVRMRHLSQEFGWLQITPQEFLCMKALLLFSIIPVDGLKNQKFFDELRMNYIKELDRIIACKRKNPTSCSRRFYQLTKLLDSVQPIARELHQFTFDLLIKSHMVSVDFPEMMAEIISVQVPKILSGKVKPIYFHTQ
Procedure, shortened: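 In this Tox21 qHTS, 2,000 HEK293 AR-bla cells per well were incubated with compounds for 16 h at 37C and 5% CO2. Fluorescence intensity was recorded 2 h after adding LiveBLAzer B/G FRET substrate at room temperature.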

[15] = molecular target: Androgen receptor (Homo sapiens) (UniProt P10275); assay: qHTS assay to identify small molecule agonists of the androgen receptor (AR) signaling pathway using the MDA cell line (AID 743040; further: nearly all actives have a fitted effect of over 20% in size)
Procedure, shortened: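 Cell-based luciferase reporter: MDA-kb2, MMTV promoter (AR + GR response elements). 16 h compound exposure at 37C; ONE-Glo, 30 min RT, luminescence.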

[16] = molecular target: Androgen receptor (Homo sapiens) (UniProt P10275); assay: qHTS assay to identify small molecule antagonists of the androgen receptor (AR) signaling pathway using the MDA cell line (AID 743042; further: nearly all actives have a fitted effect of over 55% in size)
Procedure, shortened: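 MDA-kb2 cells (human breast carcinoma, stably carrying an MMTV-luciferase reporter responsive to AR and GR) were plated at 3,000 cells/well and preincubated 5 hr at 37C, then given compound plus R1881 agonist for 16 h. ONE-Glo luminescence was read.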

[17] = qHTS assay to identify small molecule antagonists of the androgen receptor (AR) signaling pathway - cell viability counter screen (AID 743033; further: nearly all actives have a fitted effect of over 45% in size; further: potency means the concentration at half of the fitted maximal effect)
[18] = qHTS assay for identifying genotoxic compounds that show differential cytotoxicity against isogenic chicken DT40 cell lines with known DNA damage response pathways - wild type cell line (AID 743012); further: nearly all actives have a fitted effect of over 60% in size
Procedure, shortened: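 Cytotoxicity in repair-proficient parental chicken DT40 cells serves as the comparator for Rad54/Ku70- and Rev3-deficient lines. Cells were exposed to compounds for 40 h at 37 C/5% CO2, and ATP-based luminescence (CellTiter-Glo) measured viability.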

[19] = qHTS assay for identifying genotoxic compounds that show differential cytotoxicity against isogenic chicken DT40 cell lines with known DNA damage response pathways - Rev3 mutant cell line (AID 743014); further: nearly all actives have a fitted effect of over 55% in size
[20] = molecular target: Androgen receptor (Homo sapiens) (UniProt P10275); assay: qHTS assay to identify small molecule antagonists of the androgen receptor (AR) signaling pathway (AID 743035; active means well fitted inhibition curve with a large enough effect in the signal ratio in the repeat runs, not every such curve was filed as active; the % refers to the signal ratio)
Procedure, shortened: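 Steps: seed AR-UAS-bla GripTite HEK293 cells, incubate 4 h at 37C; pin in test compound, then add agonist R1881; incubate 16 h at 37C; add LiveBLAzer B/G FRET substrate, 2 h at room temperature; read fluorescence.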

Measured: Potency

Cc1cccc(C)c1OCC(C)N (configuration not stated)
not listed: [13] | [14] | [15] | [16] | [17] | [18] | [19] | [20]
inactive: all other assays above

CCOC(=O)c1ccc(OC(=O)CCCCCN=C(N)N)cc1
active: [9] 14.3 µM
not listed: [14] | [15] | [16] | [17] | [18] | [19] | [20]
inactive: all other assays above

CCN(CC)CC(=O)Nc1c(C)cccc1C
inactive: [1] | [13] | [14] | [15] | [2] | [16] | [3] | [4] | [5] | [7] | [11]

CC(N)C(=O)OC(C)(C)Cc1ccc(Cl)cc1 (configuration not stated)
inactive: [1] | [17] | [2] | [5] | [6] | [7] | [8] | [9] | [10] | [11] | [12]

CC(CO)c1ccccc1 (configuration not stated)
not listed: [1] | [9] | [20]
inactive: all other assays above

C[C@@H]1O[C@@H](O[C@@H]2[C@@H](O)[C@H](OCCc3ccc(O)c(O)c3)O[C@H](CO[C@@H]3O[C@H](CO)[C@@H](O)[C@H](O)[C@H]3O)[C@H]2OC(=O)/C=C/c2ccc(O)c(O)c2)[C@H](O)[C@H](O)[C@H]1O
inactive: [1] | [17] | [2] | [4] | [5] | [7] | [12]

O=C(c1ccc(O)cc1)c1ccc(O)c(O)c1O
inactive: [1] | [17] | [3] | [4] | [5] | [11] | [12]

O=C(O)Cc1ccc(Cl)cc1Cl
not listed: [13] | [14] | [18] | [19]
inactive: all other assays above

CCOC(=O)[C@H](CCc1ccccc1)N[C@@H](C)C(=O)N1C(=O)N(C)C[C@H]1C(=O)O
not listed: [11] | [14] | [15] | [16] | [18] | [19] | [20]
inactive: all other assays above

CCCOC(=O)C(C)O (configuration not stated)
not listed: [1] | [3] | [12] | [13] | [17] | [18] | [19]
inactive: all other assays above

BrCc1cccc(Oc2ccccc2)c1
inactive: [1] | [17] | [20] | [15] | [16] | [3] | [4] | [5] | [7] | [11] | [12]

COC(=O)[C@@H]1[C@H]2C[C@H]3c4[nH]c5ccccc5c4CCN3C[C@@H]2CC[C@@H]1O
not listed: [4] | [13] | [14] | [15] | [16] | [18] | [19] | [20]
inactive: all other assays above

O=C(NCCN1CCOCC1)c1ccc(Cl)cc1
inactive: [1] | [13] | [17] | [2] | [3] | [4] | [5] | [7] | [11] | [12]

CC(C)(C)c1cc(CCC(=O)NN)cc(C(C)(C)C)c1O
inactive: [1] | [17] | [2] | [3] | [4] | [5] | [7] | [11] | [12]

On1nnc2ccccc21
active: [17] 0.616 µM
not listed: [7] | [13] | [14] | [15] | [16] | [18] | [19] | [20]
inactive: all other assays above

O=C(/N=N/C(=O)OCc1ccccc1)OCc1ccccc1
inactive: [1] | [17] | [2] | [3] | [4] | [5] | [6] | [8] | [11] | [12]
active: [13] 61.1 µM

O=S(=O)(O)c1ccc2cc(O)c(S(=O)(=O)O)cc2c1
not listed: [7] | [14] | [15] | [16] | [18] | [19] | [20]
inactive: all other assays above

CCCC/C=C/C=C\C=O
active: [13] 61.1 µM
not listed: [4] | [17] | [18] | [19] | [20]
inactive: all other assays above

OC[C@H](Cc1cccc(O)c1)[C@H](CO)Cc1cccc(O)c1
inactive: [1] | [17] | [2] | [3] | [5] | [7] | [11] | [12]

COCCOCCOCCOCCOCCO
inactive: [1] | [13] | [17] | [2] | [3] | [4] | [5] | [7] | [11] | [12]

CC(C)CC(=O)O
inactive: [17] | [2] | [6] | [7] | [8] | [9] | [10] | [11] | [12]

C#CC(C)N(C)C(=O)Nc1ccc(Cl)cc1 (configuration not stated)
not listed: [6] | [8] | [9] | [10] | [13] | [18] | [19] | [20]
inactive: all other assays above

Nc1nnc(-c2cccc(Cl)c2Cl)c(N)n1
inactive: [18] | [13] | [17] | [2] | [3] | [4] | [5] | [7] | [11] | [12]

— PubChem BioAssay (Tox21)
